Test results: PubChem BioAssay (NCATS)
Values without a mark were called inactive. Inconclusive results are not listed. The source made the active and inactive calls. Unless noted, the call rests on the fitted dose curve; in most records, active means well fitted curve in either direction with a large enough effect (not every such curve was filed as active); inconclusive means small, poorly fitted or top-dose-only effect, or another doubt; inactive means flat fitted curve, though single readings scatter.

Experiments:
[1] = AP1 Signaling Pathway (AID 357); conditions: ME-180 AP-1-bla reporter, EGF-induced, beta-lactamase ratio, 5 h; at 17.2 µM (top of the series) unless noted; further: on the % scale 0 is the no-effect control and ±100 the full control effect
Method in brief: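 AP-1-bla ME-180 cells with beta-lactamase reporter under AP-1 response element, stimulated with EC50 EGF; compounds titrated, 5 hours at 37 degrees Celsius. CCF4 read at 460/530 nm ratio; positive and negative modulators judged by AC50.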

[2] = NFAT Signaling Pathway (AID 444); conditions: Jurkat NFAT-bla M1, carbachol, beta-lactamase ratio, 5 h; at 17.2 µM (top of the series) unless noted;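 further: carbachol stimulus at about its EC50 of 1 µM final; on the % scale 0 is the no-effect control and ±100 the full control effect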
Method in brief: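 Read-out: CCF4 FRET ratio (460 nm/530 nm) after 1 h RT dye loading, used for %activity and AC50 from titration series. Cells: Jurkat NFAT-β-lactamase/M1 line, treated with compound plus 1 uM carbachol for 5 h, 37 °C.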

[3] = Stat Signaling Pathway (AID 446); conditions: ME-180 SIE beta-lactamase reporter, IL-6 stimulated, 5 h; at 17.2 µM (top of the series) unless noted;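 further: ME-180 cervical cancer cells given 40 pM IL-6 alongside compound; SIE-controlled beta-lactamase reporter measured as 460/530 nm FRET emission ratio; on the % scale 0 is the no-effect control and ±100 the full control effect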
Method in brief: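 FRET read-out (405 nm excitation, 460/530 nm emission) of a beta-lactamase reporter under a STAT-inducible element in ME-180 cervical carcinoma cells. Cells with compound receive 40 pM IL-6 for 5 h. Values are normalised to AC90 stimulation and AC90 JAK-inhibitor controls.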

[4] = target: Glucocorticoid receptor (Homo sapiens) (UniProt P04150); experiment: GR-GFP Redistribution (AID 450;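 active means compounds whose dose series gives a full or clear partial fitted curve of increased nuclear translocation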; further: potency means the concentration at half of the fitted maximal effect); conditions: U2OS GR-GFP nuclear translocation, laser cytometry, 2 h; series mostly up to 20.6 µM
Glucocorticoid receptor (Homo sapiens), sequence (P04150 whole entry, looked up): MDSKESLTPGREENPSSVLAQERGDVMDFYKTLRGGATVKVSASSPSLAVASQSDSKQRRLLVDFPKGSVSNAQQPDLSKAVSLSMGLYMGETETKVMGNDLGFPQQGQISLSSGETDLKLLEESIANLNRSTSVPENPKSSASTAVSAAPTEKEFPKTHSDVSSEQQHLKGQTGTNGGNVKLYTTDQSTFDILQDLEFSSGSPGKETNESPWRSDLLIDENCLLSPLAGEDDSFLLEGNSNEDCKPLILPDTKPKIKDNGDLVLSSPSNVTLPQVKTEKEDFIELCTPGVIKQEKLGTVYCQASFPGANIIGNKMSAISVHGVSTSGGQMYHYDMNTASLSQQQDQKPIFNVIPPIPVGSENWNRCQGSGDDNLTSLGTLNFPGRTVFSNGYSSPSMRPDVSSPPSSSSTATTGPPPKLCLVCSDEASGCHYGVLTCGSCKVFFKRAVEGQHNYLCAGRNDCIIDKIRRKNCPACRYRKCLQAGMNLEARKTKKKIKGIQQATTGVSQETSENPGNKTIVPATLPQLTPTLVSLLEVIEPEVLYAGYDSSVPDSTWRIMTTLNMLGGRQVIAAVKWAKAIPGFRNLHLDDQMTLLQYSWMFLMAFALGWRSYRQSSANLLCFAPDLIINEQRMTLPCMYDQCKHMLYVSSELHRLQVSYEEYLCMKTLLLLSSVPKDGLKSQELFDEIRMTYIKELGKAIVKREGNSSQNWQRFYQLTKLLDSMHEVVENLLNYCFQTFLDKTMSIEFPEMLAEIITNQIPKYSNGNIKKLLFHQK

[5] = qHTS Assay for Identification of Small Molecule Agonists for Hypoxia Response Element Signaling Pathway (AID 914; active means well fitted activation curve with a large enough effect in the signal ratio, with a control signal flat, not every such curve was filed as active; the % refers to the signal ratio; further: potency means the concentration at half of the fitted maximal effect; on activation: % of control where 0% means no effect); conditions: ME-180 (cervical carcinoma) HRE-bla reporter, beta-lactamase ratio, CoCl2, 17 h; activation: active compounds read high
Method in brief: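 Read-out: CCF4 FRET ratio of 460nm to 530nm emission (excitation 405nm) after 2.5 hours at room temperature, taken from HRE-bla ME-180 cells that had been exposed to compound and EC50 CoCl2 for 17 hours.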

[6] = target: 3',5'-cyclic-AMP phosphodiesterase 4B (Homo sapiens) (UniProt Q07343); experiment: qHTS Assay for Inhibitors of PDE-IV (AID 607; active means well fitted activation curve with a large enough effect in the main read-out, with a control signal flat, not every such curve was filed as active; further: % of control where 0% means no effect); conditions: HEK293 ACTOne CNG channel cells, membrane potential fluorescence; series mostly up to 22.9 µM
3',5'-cyclic-AMP phosphodiesterase 4B (Homo sapiens), sequence (Q07343 whole entry, looked up): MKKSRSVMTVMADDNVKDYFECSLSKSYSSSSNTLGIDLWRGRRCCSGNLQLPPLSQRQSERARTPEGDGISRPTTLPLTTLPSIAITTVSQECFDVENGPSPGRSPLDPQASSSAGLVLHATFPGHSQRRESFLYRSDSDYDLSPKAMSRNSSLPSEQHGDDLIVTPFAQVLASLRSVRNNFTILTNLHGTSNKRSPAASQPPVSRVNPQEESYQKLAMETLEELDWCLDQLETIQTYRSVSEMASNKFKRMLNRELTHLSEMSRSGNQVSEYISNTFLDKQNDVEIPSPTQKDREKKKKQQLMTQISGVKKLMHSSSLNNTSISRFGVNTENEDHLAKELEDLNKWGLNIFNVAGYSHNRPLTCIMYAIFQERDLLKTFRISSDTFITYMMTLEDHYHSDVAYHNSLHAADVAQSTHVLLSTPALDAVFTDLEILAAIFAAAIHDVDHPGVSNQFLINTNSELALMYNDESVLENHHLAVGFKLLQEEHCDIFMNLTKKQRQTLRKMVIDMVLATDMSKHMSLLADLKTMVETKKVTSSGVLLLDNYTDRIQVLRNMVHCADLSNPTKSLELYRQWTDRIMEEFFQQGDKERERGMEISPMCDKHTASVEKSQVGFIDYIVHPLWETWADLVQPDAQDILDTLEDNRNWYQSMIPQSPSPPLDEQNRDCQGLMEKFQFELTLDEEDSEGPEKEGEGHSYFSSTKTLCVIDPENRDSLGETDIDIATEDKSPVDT
Method in brief: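 Cell-based read-out of cAMP via a modified cyclic nucleotide-gated channel and membrane potential dye (535/590 nm) in HEK293 cells expressing PDE4 endogenously. Compounds tested up to 22.9 uM final; 100 uM RO 20-1724 reference.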

[7] = target: Guanine nucleotide-binding protein G(i) subunit alpha-1 (Homo sapiens) (UniProt P63096); experiment: qHTS Assay for Inhibitors of RGS12 GoLoco Motif Activity (Green Fluorophore) (AID 879; active means well fitted curve in the direction sought with a large enough effect; an effect the other way counts as inactive or inconclusive;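 further: 0% = labeled peptide with Gαi1 and full inhibition = labeled peptide alone without protein; negative values mean loss of peptide binding seen as reduced polarization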); conditions: Galphai1/FITC-RGS12 GoLoco peptide, fluorescence polarization; series mostly up to 57.1 µM
Guanine nucleotide-binding protein G(i) subunit alpha-1 (Homo sapiens), sequence (P63096 whole entry, looked up): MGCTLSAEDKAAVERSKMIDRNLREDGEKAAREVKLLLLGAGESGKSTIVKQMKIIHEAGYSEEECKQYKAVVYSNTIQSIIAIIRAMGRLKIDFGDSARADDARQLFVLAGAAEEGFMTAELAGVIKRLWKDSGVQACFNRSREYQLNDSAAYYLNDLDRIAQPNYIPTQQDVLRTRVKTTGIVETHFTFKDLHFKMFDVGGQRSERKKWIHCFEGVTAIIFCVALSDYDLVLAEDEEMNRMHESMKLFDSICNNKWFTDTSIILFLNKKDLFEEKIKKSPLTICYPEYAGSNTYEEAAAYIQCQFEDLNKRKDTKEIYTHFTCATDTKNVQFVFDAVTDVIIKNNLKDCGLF
Method in brief: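 A drop in FITC polarization marked displacement of the FITC-tagged RGS12 GoLoco peptide (10 nM) from Gαi1 (50 nM). Compounds were incubated 10 min at room temperature in Tris pH 7.5 buffer containing 150 mM NaCl, 0.1 mM GDP and 0.05% NP40; unlabeled peptide titration served as control.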

[8] = qHTS Assay for Identification of Small Molecule Agonists for Thrombopoietin (TPO) Signaling Pathway (AID 917; active means well fitted curve in the direction sought with a large enough effect; an effect the other way counts as inactive or inconclusive; further: on the % scale 0 is the no-effect control and ±100 the full control effect); conditions: TPO signaling pathway reporter cells, agonist qHTS, stimulated with TPO at its EC50; series mostly up to 38.5 µM
Method in brief: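 Human TPO receptor–transfected Ba/F3 cells (murine, IL-3-dependent) in IL-3-deficient medium; compounds plus TPO at EC50, 26 pM final; 24 hrs, 37 C; GpIIb-luciferase luminescence after 10 min RT detection.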

[9] = target: Pyruvate kinase (Leishmania mexicana) (UniProt Q27686); experiment: qHTS Validation Assay for Inhibitors of Leishmania Mexicana Pyruvate Kinase (AID 945; active means well fitted curve in the direction sought with a large enough effect; an effect the other way counts as inactive or inconclusive;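 further: 0% = DMSO only neutral control wells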); conditions: purified L. mexicana pyruvate kinase, enzyme activity, E451W mutant enzyme; series mostly up to 57.5 µM
Pyruvate kinase (Leishmania mexicana), sequence (Q27686 2-499 E452W): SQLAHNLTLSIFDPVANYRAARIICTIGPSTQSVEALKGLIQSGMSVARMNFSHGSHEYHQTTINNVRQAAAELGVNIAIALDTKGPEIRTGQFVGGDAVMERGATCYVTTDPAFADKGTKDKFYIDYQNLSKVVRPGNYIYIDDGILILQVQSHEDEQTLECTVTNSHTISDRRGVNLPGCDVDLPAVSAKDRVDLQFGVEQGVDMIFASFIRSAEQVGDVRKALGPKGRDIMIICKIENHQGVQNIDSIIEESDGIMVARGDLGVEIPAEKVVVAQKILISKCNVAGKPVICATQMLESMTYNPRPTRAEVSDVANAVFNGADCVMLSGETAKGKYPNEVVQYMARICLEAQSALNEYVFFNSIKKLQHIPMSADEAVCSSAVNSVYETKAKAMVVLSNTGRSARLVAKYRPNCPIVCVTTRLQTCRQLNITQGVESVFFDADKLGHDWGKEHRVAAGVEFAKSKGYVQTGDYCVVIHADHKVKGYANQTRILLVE
Method in brief: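 Substrate mix (0.5 mM PEP, 0.1 mM ADP, 7 mM MgCl2, 50 mM KCl, pH 7.2 imidazole) received compound by pin tool, then 0.2 nM LmPYK E451W. After 1 h at room temperature, PKLight was added and luminescence measured.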

[10] = target: Pyruvate kinase PKM (Homo sapiens) (UniProt P14618); experiment: qHTS Assay for Activators of Human Muscle Pyruvate Kinase (AID 954; active means well fitted curve in the direction sought with a large enough effect, not every such curve was filed as active;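 further: 0% = uninhibited enzyme and -100% = no enzyme or full thiadiazolimine inhibition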); conditions: purified human muscle pyruvate kinase, luciferase-coupled luminescence, 1 h; series mostly up to 57.5 µM
Pyruvate kinase PKM (Homo sapiens), sequence (P14618 whole entry, looked up): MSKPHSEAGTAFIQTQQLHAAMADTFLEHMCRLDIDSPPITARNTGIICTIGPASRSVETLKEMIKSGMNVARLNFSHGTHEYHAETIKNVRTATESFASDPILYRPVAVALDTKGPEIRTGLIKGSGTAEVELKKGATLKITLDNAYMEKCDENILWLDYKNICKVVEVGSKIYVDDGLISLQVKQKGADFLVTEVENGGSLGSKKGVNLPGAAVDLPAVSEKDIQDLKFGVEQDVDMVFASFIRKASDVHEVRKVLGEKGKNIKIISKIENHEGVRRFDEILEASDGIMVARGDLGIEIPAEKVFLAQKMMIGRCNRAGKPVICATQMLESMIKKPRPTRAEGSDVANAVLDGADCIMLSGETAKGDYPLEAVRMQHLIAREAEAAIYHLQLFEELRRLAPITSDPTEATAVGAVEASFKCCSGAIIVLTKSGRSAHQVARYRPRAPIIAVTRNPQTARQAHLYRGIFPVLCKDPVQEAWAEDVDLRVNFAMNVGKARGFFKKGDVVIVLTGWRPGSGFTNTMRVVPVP
Method in brief: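 ATP production by PKM2 detected via luciferase luminescence after 1 h room-temperature reaction (0.1 nM enzyme, PEP at Km 0.5 mM, ADP 0.1 mM, pH 7.2 imidazole buffer). Inhibition scaled to no-enzyme control; activation referenced to 0.3 nM enzyme wells.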

[11] = target: Alpha-galactosidase A (Homo sapiens) (UniProt P06280); experiment: Counterscreen for Glucocerebrosidase Inhibitors: qHTS Assay for Human alpha-Galactosidase at pH 4.5 (AID 992; active means well fitted curve in the direction sought with a large enough effect; an effect the other way counts as inactive or inconclusive; further: 0% is about no effect); conditions: purified enzyme, fluorogenic substrate; series mostly up to 76.9 µM
Alpha-galactosidase A (Homo sapiens), sequence (P06280 whole entry, looked up): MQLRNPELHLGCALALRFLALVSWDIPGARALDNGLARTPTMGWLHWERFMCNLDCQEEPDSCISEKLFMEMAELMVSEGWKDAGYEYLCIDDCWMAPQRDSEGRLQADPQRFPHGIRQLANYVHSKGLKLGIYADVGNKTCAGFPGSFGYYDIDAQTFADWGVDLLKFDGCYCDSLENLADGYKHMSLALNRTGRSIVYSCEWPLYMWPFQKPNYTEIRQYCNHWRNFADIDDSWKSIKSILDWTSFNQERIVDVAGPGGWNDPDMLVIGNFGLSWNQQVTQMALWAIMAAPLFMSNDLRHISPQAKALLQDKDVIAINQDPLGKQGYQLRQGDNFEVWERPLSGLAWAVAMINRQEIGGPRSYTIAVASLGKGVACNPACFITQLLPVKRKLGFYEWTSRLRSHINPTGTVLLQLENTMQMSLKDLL
Method in brief: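 Fluorogenic 1536-well qHTS at pH 4.5 (citrate, Tween-20): 2 nM enzyme, 80 uM 4-MU-alpha-galactoside, 20 min room temperature, NaOH/glycine stop. Titration 0.7 nM to 77 uM, data normalized to no-enzyme and full-activity controls, Hill-fitted AC50.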

[12] = target: alpha-glucosidase (Oryza sativa, rice) (UniProt Q653V4); experiment: Counterscreen for Glucocerebrosidase Inhibitors: qHTS Assay for Rice alpha-Glucosidase at pH 5.0 (AID 997; active means well fitted curve in the direction sought with a large enough effect; an effect the other way counts as inactive or inconclusive;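 further: 0% = full activity with enzyme and -100% = basal without enzyme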); conditions: rice alpha-glucosidase enzyme activity; series mostly up to 76.9 µM
Method in brief: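 Endpoint fluorogenic assay at pH 5.0: compounds (0.7 nM to 77 uM) titrated against 4 nM rice enzyme and 400 uM 4-MU-alpha-glucoside for 20 min at room temperature; NaOH/glycine stop, read ex 365/em 440 nm, Hill-fitted AC50.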

## NC(=O)CSc1nc(N)c2c3c(sc2n1)CCCCC3
[1]
  activity change, negative = inhibition: -2.28%
[2]
  activity change, negative = inhibition: -8.37%
[3]
  activity, negative = inhibition: -4.35%
[4]
  Potency: > 20.6 µM
[5]
  activation: -10.3%

## O=C(NC1CCCCC1)[C@H](O)[C@@H](O)C(=O)NC1CCCCC1
[1]
  activity change, negative = inhibition: 8.04%
[2]
  activity change, negative = inhibition: 0.354%
[3]
  activity, negative = inhibition: 4.25%
[4]
  Potency: > 20.6 µM
[5]
  activation: 12.1%

## CC(C)CNC(=O)c1c(N)n(/N=C/c2cccnc2)c2nc3ccccc3nc12
[1]
  activity change, negative = inhibition: 9.25%
[2]
  activity change, negative = inhibition: 329% [activator] (active)
[3]
  activity, negative = inhibition: 16.6%
[4]
  Potency: > 20.6 µM
[5]
  Potency: 10 µM (active)

## COCCNc1nc2c(c(=O)n(Cc3ccc(OC)cc3)c(=O)n2C)n1C
[1]
  activity change, negative = inhibition: -10.1%
[2]
  activity change, negative = inhibition: -7.8%
[3]
  activity, negative = inhibition: -12.3%
[4]
  Potency: > 20.6 µM
[5]
  activation: -9.75%

## COc1ccc(C2CC(=O)c3sc(N)nc3C2)cc1 (stereo not given)
[1]
  activity change, negative = inhibition: -9.21%
[2]
  activity change, negative = inhibition: 5.45%
[3]
  activity, negative = inhibition: 3.6%
[4]
  Potency: > 20.6 µM
[5]
  activation: -11%

## CN1CCN(c2c3c(c(C#N)c4nc5ccccc5n24)CCCC3)CC1
[1]
  activity change, negative = inhibition: 14.7%
[2]
  activity change, negative = inhibition: 0.538%
[3]
  activity, negative = inhibition: 5.04%
[4]
  Potency: > 20.6 µM
[5]
  activation: -2.43%

## Oc1ccccc1CNn1cnnc1
[1]
  activity change, negative = inhibition: -0.712%
[2]
  activity change, negative = inhibition: 15.6%
[3]
  activity, negative = inhibition: 4.83%
[4]
  Potency: > 20.6 µM
[5]
  activation: 7.68%

## CCCCOC(=O)CSc1nc(N)c(C#N)c(-c2ccc(OC)cc2)c1C#N
[1]
  activity change, negative = inhibition: -13.6%
[2]
  activity change, negative = inhibition: -0.768%
[4]
  Potency: > 20.6 µM

## CC(=O)Nc1ccccc1O
[1]
  activity change, negative = inhibition: 0.55%
[2]
  activity change, negative = inhibition: 16%
[3]
  activity, negative = inhibition: 2.83%
[5]
  activation: 8.91%

## CCc1nc(NCC2CCCO2)c(C#N)c2c1COC(C)(C)C2 (stereo not given)
[1]
  activity change, negative = inhibition: -25.1%
[2]
  activity change, negative = inhibition: -16.2%
[3]
  activity, negative = inhibition: -2.2%
[4]
  Potency: > 20.6 µM
[5]
  activation: -11.3%

## Fc1ccc(-c2cnc[nH]2)cc1
[1]
  activity change, negative = inhibition: 3.07%
[2]
  activity change, negative = inhibition: -3.45%
[3]
  activity, negative = inhibition: -3.45%
[4]
  Potency: > 20.6 µM
[5]
  activation: 14%

## c1ccc2c(c1)CCC[C@H]2C1=NCCN1
[1]
  activity change, negative = inhibition: 4.49% [at 38 µM]
[2]
  activity change, negative = inhibition: -2.65% [at 38 µM]
[3]
  activity, negative = inhibition: 7.24% [at 38 µM]
[6]
  Potency: inactive
[7]
  outcome: inactive
[8]
  Potency: inactive
[9]
  Potency: inactive
[10]
  outcome: inactive
[11]
  outcome: inactive
[12]
  outcome: inactive

## CCOC(=O)C(c1ccccc1)N1CCN(c2ccc(OC)cc2)CC1 (stereo not given)
[1]
  activity change, negative = inhibition: -19.8%
[2]
  activity change, negative = inhibition: 19.4%
[3]
  activity, negative = inhibition: 4.69%
[4]
  Potency: > 20.6 µM
[5]
  activation: -13.4%

## Cc1cc(C)c(S(=O)(=O)O)c(C)n1
[1]
  activity change, negative = inhibition: 6.1%
[2]
  activity change, negative = inhibition: -2.21%
[3]
  activity, negative = inhibition: 6.56%
[4]
  Potency: > 20.6 µM
[5]
  activation: 11.7%

## O=C(CSc1nnc(-c2ccco2)c(-c2ccco2)n1)Nc1ccccc1
[1]
  activity change, negative = inhibition: 3.29%
[2]
  activity change, negative = inhibition: -3.07%
[3]
  activity, negative = inhibition: -9.01%
[4]
  Potency: > 20.6 µM
[5]
  activation: -14.8%

## CC(C)(C)NCc1cc2ccccc2[nH]c1=O
[1]
  activity change, negative = inhibition: -4.82%
[2]
  activity change, negative = inhibition: -24.2%
[3]
  activity, negative = inhibition: 3.71%
[4]
  Potency: > 20.6 µM
[5]
  activation: -14.6%

## CCOC(=O)CCc1c(C)c(C#N)c2[nH]c3ccccc3n2c1=O
[1]
  activity change, negative = inhibition: -16.5%
[2]
  activity change, negative = inhibition: -0.365%
[4]
  Potency: > 20.6 µM

## Cc1ccc(-n2c(SCC(=O)NCc3ccco3)nc3nc4c(cc3c2=O)COC(C)(C)C4)cc1
[1]
  activity change, negative = inhibition: -7.85%
[2]
  activity change, negative = inhibition: -16.8%
[3]
  activity, negative = inhibition: -3.2%
[4]
  Potency: > 20.6 µM
[5]
  activation: -23.6%

## CCN(CC)CCN1C(=O)C(O)=C(C(=O)c2cc3ccccc3o2)C1c1cccnc1 (stereo not given)
[1]
  activity change, negative = inhibition: 4.98%
[2]
  activity change, negative = inhibition: -3.08%
[3]
  activity, negative = inhibition: 2.38%
[4]
  Potency: > 20.6 µM
[5]
  activation: 11.5%

## CN(C=C1C(=O)CC(C)(C)CC1=O)CCN1CCNCC1
[1]
  activity change, negative = inhibition: 19.5%
[2]
  activity change, negative = inhibition: -19.2%
[3]
  activity, negative = inhibition: 4.61%
[4]
  Potency: > 20.6 µM
[5]
  activation: -4.98%
